# Rows were chosen to be rich in hits. Some 3.4% of all compounds tested hit in one or more screens of this group.
# MEKK2wt PB1 HTS: modulators of MEK5 binding to wildtype MEKK2, primary screen, biochemical, multiplex bead flow cytometry, Alexa488-MEK5. Alexa488-MEK5 binding to MEKK2 WT; actives lie on both sides. actives 1.1% (n = 290,000). binding response (% of control), % at 10 µM; in the data active = binding response below about 67% or above about 130%
# ANO1 activ: TMEM16A chloride channel activators or potentiators, primary screen, cell-based, HTS. Anoctamin-1 (Mus musculus), Q8BHY3. HEK293 TMEM16A/YFP-H148Q/I152L, iodide quench fluorescence; hits give low values. B-score at 10 µM. actives 0.3% (n = 340,000);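 active = fluorescence-ratio B-score plate-corrected deviation score at least 3 library SD below zero, with starting fluorescence score within 5 deviations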;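 note: channel opened by trigger with iodide after compound preincubation; score built on the fluorescence ratio of max minus min over baseline; more negative score means more quench and so TMEM16A activation or potentiation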
# MEKK2mut PB1 HTS: MEK5 binding signal on mutant MEKK2 PB1, primary screen, biochemical, multiplex bead flow cytometry, Alexa488-MEK5; Alexa488-MEK5 binding to MEKK2 mutant; percent response, % at 10 µM; actives 0.35% (n = 290,000); in the data active = percent response above about 24%, passing the limit was not always enough
# MEKK3 PB1 HTS: modulators of MEKK3-MEK5 PB1 binding, primary screen, biochemical, wildtype MEKK3, multiplex bead flow cytometry, Alexa488-MEK5. Mitogen-activated protein kinase kinase kinase 3 (Homo sapiens), Q99759. bead-based flow cytometry, Alexa488-MEK5 binding to MEKK3; actives lie on both sides; 0 = blocked by unlabeled MEK5, 100 = vehicle. binding response (% of control), % at 10 µM. actives 1.4% (n = 290,000). AID 1529, 2009;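 active = binding response more than 3 SD above or below the average of its plate-row segment, actives on both sides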;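 note: Alexa488 bead fluorescence after subtracting the streptavidin-only scavenger bead signal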
# NTR1 ag: agonists of human NTR1, primary screen, imaging, U2OS cells, beta-arrestin-GFP, high content | Neurotensin receptor type 1 (Homo sapiens), P30989 | NTR1-U2OS beta-arrestin-GFP spot imaging, agonist mode | activation, % at 20 µM | actives 0.17% (n = 330,000) | AID 493036, 2011;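 active = activation at or above 40% of the spot to cytoplasm intensity ratio, with at least 20 cells analyzed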;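 note: 0% = DMSO without peptide and 100% = 100 nM NTR1 peptide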
# TMEM16A inh: TMEM16A chloride channel inhibitors, primary screen, cell-based, HTS; actives 1.2% (n = 310,000); Anoctamin-1 (Mus musculus), Q8BHY3; normalized B-score (activity score, 25-100; higher = stronger inhibition) at 10 µM; HEK293 TMEM16A/YFP iodide influx fluorescence, ionomycin;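 active = ratio plate-corrected score three or more library SD toward inhibition, starting fluorescence score within five deviations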;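 note: score derived from kinetic fluorescence span divided by baseline fluorescence per well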
# MEKK2wt confirm: modulators of MEK5 binding to wildtype MEKK2, confirmation, biochemical, single concentration, multiplex bead flow cytometry | shares compounds with MEKK3 PB1 HTS | binding response (% of control), % at 10 µM | Alexa488-MEK5 binding to MEKK2 WT; actives lie on both sides | actives 2.4% (n = 5,900); in the data active = binding response below about 16% or above about 210%; inactive = in between
# MEKK2mut-MEK5: mutant MEKK2 PB1-MEK5 binding signal retest – biochemical, single concentration, multiplex bead flow cytometry, confirmation; percent response, % at 10 µM; AID 1893, 2009; actives 2% (n = 5,900); shares compounds with MEKK3 PB1 HTS; Alexa488-MEK5 binding to MEKK2 mutant; in the data active = percent response mostly above about 71%, no sharp cut-off; inactive = mostly below about 38%;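 note: higher means compound restores mutant binding toward wildtype level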
# MEKK3-MEK5 inh: MEKK3 wild-type PB1 binding to MEK5, inhibitors, confirmation, biochemical, bead multiplex flow cytometry, single concentration, wildtype; shares compounds with MEKK3 PB1 HTS; Alexa488-MEK5 binding to MEKK3; hits give low values; binding response (% of control), % at 10 µM; actives 1.8% (n = 5,900); AID 1894, 2009;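 active = binding response below 72% of control, or above a set upper limit, though filed actives all read lower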;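 note: 100% = DMSO only wells and 0% = binding blocked by excess unlabeled MEK5; lower values mean stronger disruption of MEK5 binding to MEKK3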
# Active calls of the source: *; i = inactive; · = no result shown; [ ] = remark or other dose.
SMILES,MEKK2wt PB1 HTS,ANO1 activ,MEKK2mut PB1 HTS,MEKK3 PB1 HTS,NTR1 ag,TMEM16A inh,MEKK2wt confirm,MEKK2mut-MEK5,MEKK3-MEK5 inh
COc1ccc(Cl)cc1N(CC(=O)N1CCN(Cc2ccccc2)CC1)S(C)(=O)=O,112,i,5,125*,3,i,106,0,102
COc1cccc(CNCC(O)(c2ccc(Cl)cc2)c2ccc(Cl)cc2)c1,158*,i,7,111,11,i,118,5,98
Cc1csc(SCC(=O)NCCc2ccc(Cl)cc2Cl)n1,95,i,-1,69*[inhibitor],-1,i,100,2,101
CN(C)c1ccc(CN2CCC(C(N)=O)CC2)cc1,92,i,-5,92,0,i,·,·,·
CC(C)(C)c1ccc(C(=O)OCC(=O)Nc2sc3c(c2C#N)CCC3)cc1,106,i,1,132*,4,i,76,-19,74
COc1ccccc1N(C)S(=O)(=O)c1ccc(Cl)c(C(=O)OCc2c(C)noc2C)c1,99,i,3,104,6,i,·,·,·
Oc1ccc(N=Nc2ccc3c(c2)OCCO3)c2ncccc12,97,i,0,100,4,i,·,·,·
Cc1nnc2c3ccccc3c(-c3cccs3)nn12,104,i,4,108,1,i,·,·,·
Clc1ccc(OCCCN2CCc3ccccc3C2)c(Br)c1,134*,i,20,105,6,i,102,-1,101
Cc1ccc(-c2csc(NC(=O)C[n+]3cc(-c4ccccc4)n4c3CCC4)n2)cc1,167*,i,36,96,2,i,159,29,106
CCC(C)(C)NC(=O)c1cc([N+](=O)[O-])ccc1N1CCOCC1,113,i,1,157*,1,i,100,-7,100
CCCn1c(SCC(=O)Nc2sc(C)c(C)c2C#N)nnc1C(C)C,116,i,6,124*,0,i,104,5,105
CCOC(=O)C1CCN(S(=O)(=O)c2ccc(OC)c(Cl)c2Cl)CC1,88,i,-5,82*[inhibitor],0,i,103,2,102
CN(C)CCCN(C(=O)COc1ccc(Cl)cc1)c1nc2c(F)cccc2s1,162*,i,33,103,-1,i,161,40,112
O=C(C[n+]1ccccc1)N/N=C/c1ccc(C(=O)O)cc1,·,i,·,·,-1,·,·,·,·
CN(C)/C=N/c1ncc(C(=O)c2ccccc2)s1,93,i,-5,94,6,i,·,·,·
O=C1N(c2ccccc2C(F)(F)F)O[C@]1(c1ccccc1)C1CCCCC1,·,i,·,·,3,·,·,·,·
CCN(c1ccccc1)S(=O)(=O)c1ccc(OC)c(NC(=O)CNCCc2ccccc2)c1,119,i,3,98,3,i,·,·,·
Cc1ccc(C)c(NC(=O)CN(C)C(=O)c2ccccc2OCc2ccccc2Cl)c1,·,i,·,·,4,i,·,·,·
CCCCCCNS(=O)(=O)c1nc2nc(C)cc(C)n2n1,111,i,11,105,1,i,·,·,·
COc1ccc(/C=N/Nc2ccc(C(F)(F)F)cc2[N+](=O)[O-])cc1O,102,i,0,131*,6,i,103,4,99
CCN1CCN(c2nc(-c3ccccc3)nc3ccccc23)CC1,116,i,1,142*,-2,i,118,15,104
Cc1cc(C)c[n+](-c2nc3ccccc3nc2[N-]S(=O)(=O)c2ccc(Cl)cc2)c1,111,i,0,137*,-1,i,103,2,103
CCn1c(/C=N/Nc2ccc(C(=O)O)cc2)nc2ccccc21,107,i,0,133*,3,i,99,-2,98
Cc1ccccc1NC(=O)Cc1nnc(N)s1,90,i,-17,93,0,i,·,·,·
SMILES,MEKK2wt PB1 HTS,ANO1 activ,MEKK2mut PB1 HTS,MEKK3 PB1 HTS,NTR1 ag,TMEM16A inh,MEKK2wt confirm,MEKK2mut-MEK5,MEKK3-MEK5 inh
COC(=O)c1ccc(N2NC(=O)/C(=C/c3cc(OC)c(OC)c(OC)c3)C2=O)cc1,98,i,2,103,13,i,·,·,·
COc1ccc(N2C(=O)CC(NNC(=O)c3ccco3)C2=O)cc1 (stereo unspecified),104,i,2,109,0,i,·,·,·
CCN(C(=O)COC(=O)c1[nH]c(=O)[nH]c(=O)c1N)c1ccccc1,98,i,-2,99,0,i,·,·,·
CC(/C=N/n1c(-c2ccco2)n[nH]c1=S)=C\c1ccccc1,104,i,0,134*,4,i,98,-2,102
COc1ccccc1NS(=O)(=O)c1cc(NC(=O)c2cnccn2)ccc1N1CCOCC1,72,i,-24,58*[inhibitor],3,i,105,6,102
COc1ccc(C(=O)N[C@H](C(=O)Nc2nc3c(s2)CCCC3)C(C)C)cc1,96,i,-2,96,-3,i,·,·,·
O=C(COC(=O)Cc1ccccc1F)Nc1ccc2c(c1)OCO2,98,i,1,103,0,i,·,·,·
Cc1c(N=Cc2nc3ccccc3n2C)c(=O)n(-c2ccccc2)n1C,98,i,1,100,1,i,·,·,·
COc1ccc(-c2nn(-c3ccccc3)cc2CN(C)CCn2ccnc2C)c(F)c1,57,i,-37,44*[inhibitor],-1,i,90,-3,96
